We go through 60 compounds from PubChem BioAssay (Tox21).

Records with an inconclusive call do not appear. The source holds several records for some structures; these can differ, active in one and inactive in another. Activity calls are given as the source filed them. The call rests on the fitted dose curve.

Assay [1] concerns the target Acetylcholinesterase (Homo sapiens) (UniProt P22303). The assay is described as follows: Acetylcholinesterase (AChE) small molecule antagonists: colormetric cell-based qHTS assay (AID 1347395). Further: nearly all actives have a fitted effect of over 30% in size. The procedure, abridged: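 Endogenous AChE of human neuroblastoma SH-SY5Y cells was measured with an Ellman-type DTNB/acetylthiocholine mix. Compound pretreatment lasted 30 min at 37 C; substrate reaction ran 90 min at 37 C.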

Assay [2] has the same target. The assay is described as follows: Acetylcholinesterase (AChE) small molecule antagonists: enzyme-based qHTS assay (AID 1347397). Further: nearly all actives have a fitted effect of over 55% in size. To be noted: Potency: AChE enzyme activity inhibition; outcome: AChE enzyme activity inhibition. The essentials:
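In this quantitative HTS, compounds from the Tox21 10K collection were preincubated 30 min at ambient temperature with recombinant human AChE dispensed at 50 mU/mL. Hydrolysis of acetylthiocholine was then followed for 10 min by DTNB colour development.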
In general terms: Quantitative high-throughput screening tests each substance at several concentrations.

Assay [3] has the same target. The assay is described as follows: Acetylcholinesterase (AChE) small molecule antagonists: fluorescence cell-based qHTS assay (AID 1347398). Further: nearly all actives have a fitted effect of over 50% in size. To be noted: Potency: AChE activity; outcome: AChE activity. The procedure, abridged: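 Cells (SH-SY5Y) attached overnight, were dosed with compound or DMSO vehicle for 30 min at 37 C, and then incubated 40 min at room temperature with acetylthiocholine and Thiolite Green; green fluorescence indexed AChE activity.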

Assay [4] shares this target. The assay can be described thus: Acetylcholinesterase (AChE) small molecule antagonists: enzyme-based qHTS assay with human liver microsomes (AID 1347399). Further: nearly all actives have a fitted effect of over 60% in size. To be noted: Potency: qHTS inhibition; outcome: qHTS inhibition. The procedure, abridged:
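Recombinant human AChE (50 mU/mL in the enzyme mix) and human liver microsomes (0.25 mg/mL final) were preincubated with compound and NADPH (0.25 mg/mL final) for 30 min at 37 C. Acetylthiocholine/DTNB was then added; thiocholine was read colorimetrically after 10 min at room temperature.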
On the % scale 0 is the no-effect control and ±100 the full control effect; potency means the concentration at half of the fitted maximal effect.

Sequence of Acetylcholinesterase (Homo sapiens) (P22303 whole entry, looked up): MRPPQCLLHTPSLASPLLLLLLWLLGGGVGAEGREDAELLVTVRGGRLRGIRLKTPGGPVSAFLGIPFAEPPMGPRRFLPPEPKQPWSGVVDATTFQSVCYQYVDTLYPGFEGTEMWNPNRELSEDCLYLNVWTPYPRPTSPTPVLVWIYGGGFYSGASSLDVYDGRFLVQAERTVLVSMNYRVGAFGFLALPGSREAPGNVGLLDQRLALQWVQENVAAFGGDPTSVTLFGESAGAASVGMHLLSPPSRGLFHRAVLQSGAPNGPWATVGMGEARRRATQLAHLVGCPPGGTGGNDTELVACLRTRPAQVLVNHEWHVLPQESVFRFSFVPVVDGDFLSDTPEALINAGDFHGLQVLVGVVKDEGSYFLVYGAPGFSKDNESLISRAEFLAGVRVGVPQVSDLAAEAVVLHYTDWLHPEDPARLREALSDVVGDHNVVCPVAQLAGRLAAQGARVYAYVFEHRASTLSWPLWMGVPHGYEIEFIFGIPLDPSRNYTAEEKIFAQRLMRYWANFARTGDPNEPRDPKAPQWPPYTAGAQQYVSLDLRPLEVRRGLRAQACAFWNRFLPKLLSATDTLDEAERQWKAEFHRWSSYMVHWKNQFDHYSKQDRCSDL

With `CC(CCO)CC(C)(C)C` (stereo not given), the Potency result in assay [1], in assay [2], in assay [3] and in assay [4] was “inactive” in each case.

In the case of `O=C(O)Cc1ccc(-c2ccccc2)cc1`, the Potency result in assay [1], in assay [2], in assay [3] and in assay [4] was “inactive” throughout.

In the case of `C#CCN(C)CCCOc1ccc(Cl)cc1Cl`, the Potency entry in assay [1], in assay [2], in assay [3] and in assay [4] was “inactive” in each case.

Regarding `CC(=O)N[C@@H](CCC(N)=O)C(=O)O`, the Potency result in assay [1], in assay [2], in assay [3] and in assay [4] was “inactive” throughout.

As for `C[Si](C)(C)N[Si](C)(C)C`, the Potency result in assay [1] was “inactive”. Moreover, the Potency in assay [2] was 3.96 µM (active) and inactive; in assay [3], 1.98 µM (active) and inactive; in assay [4], 19.8 µM (active) and inactive.

For `C[N+]1(CC2COC(c3ccccc3)(C3CCCCC3)O2)CCCCC1` (stereo not given), the Potency result in assay [1], in assay [2], in assay [3] and in assay [4] was “inactive” each time.

With `O=C(Nc1ccc2c(c1)Cc1ccccc1-2)C(F)(F)F`, the Potency entry in assay [1], in assay [2], in assay [3] and in assay [4] was “inactive” in each case.

As to `CN1C(=O)CC(C)(c2ccccc2)C1=O` (stereo not given), the Potency entry in assay [1], in assay [2], in assay [3] and in assay [4] was “inactive” each time.

`CCCN(CCC)C(=O)SCC`: the Potency result in assay [1], in assay [2], in assay [3] and in assay [4] was “inactive” in each case.

For `NCCCCCC(=O)O`, the Potency result in assay [1], in assay [2], in assay [3] and in assay [4] was “inactive” throughout.

Take `Nc1ccncc1N`: the Potency entry in assay [1], in assay [2], in assay [3] and in assay [4] was “inactive” each time.

With `CCOCCn1c(C2CCN(CCc3ccc(C(C)(C)C(=O)O)cc3)CC2)nc2ccccc21`, the Potency entry in assay [1], in assay [2], in assay [3] and in assay [4] was “inactive” throughout.

On to `CN(C(=O)CN(CCO)CC(=O)N(C)C(C)(C)Cc1ccccc1)C(C)(C)Cc1ccccc1`, for which the Potency entry in assay [1], in assay [2], in assay [3] and in assay [4] was “inactive” each time.

As to `CC1(C)CC(O)CC(C)(C)N1`, the Potency entry in assay [1], in assay [2], in assay [3] and in assay [4] was “inactive” throughout.

On to `CC(C)C1=CC2=CC[C@@H]3[C@](C)(CCC[C@@]3(C)C(=O)O)[C@H]2CC1`, for which the Potency entry in assay [1], in assay [2], in assay [3] and in assay [4] was “inactive” in each case.

As for `Cc1ccc(S(N)(=O)=O)cc1`, the Potency entry in assay [1], in assay [2], in assay [3] and in assay [4] was “inactive” throughout.

Take `CCC(C)OC(=O)N1CCCCC1CCO` (stereo not given): the Potency result in assay [1], in assay [2], in assay [3] and in assay [4] was “inactive” each time.

Turning to `O=C1c2ccccc2C(=O)N1CO`, the Potency entry in assay [1], in assay [2], in assay [3] and in assay [4] was “inactive” throughout.

As for `CCCCOc1cc(C(=O)NCCN(CC)CC)c2ccccc2n1`, the Potency result in assay [1], in assay [2], in assay [3] and in assay [4] was “inactive” in each case.

`O=C(O)c1ccccc1[N+](=O)[O-]`: the Potency entry in assay [1], in assay [2], in assay [3] and in assay [4] was “inactive” in each case.

Regarding `CN1CCN(CCCN2c3ccccc3Sc3ccc(Cl)cc32)CC1`, the Potency result in assay [1], in assay [2], in assay [3] and in assay [4] was “inactive” throughout.

For the compound `CCCOC(=O)c1ccc(C(=O)OCCC)nc1`, the Potency entry in assay [1], in assay [2], in assay [3] and in assay [4] was “inactive” each time.

As for `CC[C@]12CCCN3CCc4c(n(c5ccccc45)C(=O)C1)[C@@H]32`, the Potency entry in assay [1], in assay [2], in assay [3] and in assay [4] was “inactive” each time.

For `Cc1cc(S(=O)(=O)O)c(N)cc1Cl`, the Potency entry in assay [1], in assay [2], in assay [3] and in assay [4] was “inactive” throughout.

As for `Oc1c(I)cc(Cl)c2cccnc12`, the Potency entry in assay [1], in assay [2], in assay [3] and in assay [4] was “inactive” each time.

Turning to `CCOC(=O)NNc1ccc(N(CC)CC(C)O)nn1` (stereo not given), the Potency result in assay [1], in assay [2], in assay [3] and in assay [4] was “inactive” in each case.

`CN(C)C(=S)SC(=S)N(C)C`: the Potency was 56.4 µM (active) and inactive in assay [1]; 35.6 µM (active) and inactive in assay [3]. In addition, the Potency result in assay [2] and in assay [4] was “inactive” each time.

Regarding `CC(=O)N/N=C/c1ccc([N+](=O)[O-])o1`, the Potency result in assay [1], in assay [2], in assay [3] and in assay [4] was “inactive” in each case.

For the compound `CCCCC1(COC(=O)CCC(=O)O)C(=O)N(c2ccccc2)N(c2ccccc2)C1=O`, the Potency result in assay [1], in assay [2], in assay [3] and in assay [4] was “inactive” each time.

As to `O=C1NCC2(CCN(CCc3ccccc3)CC2)O1`, the Potency entry in assay [1], in assay [2], in assay [3] and in assay [4] was “inactive” throughout.

Consider `CCCn1cnc2c1c(=O)n(CCCCC(C)=O)c(=O)n2C`, for which the Potency result in assay [1], in assay [2], in assay [3] and in assay [4] was “inactive” each time.

Consider `COc1ccc2c(c1)c(CC(=O)OCC(=O)O)c(C)n2C(=O)c1ccc(Cl)cc1`, for which the Potency entry in assay [1], in assay [2], in assay [3] and in assay [4] was “inactive” throughout.

As for `BrCc1cccc(Oc2ccccc2)c1`, the Potency result in assay [1], in assay [2], in assay [3] and in assay [4] was “inactive” each time.

As to `CCC1OCC(COc2ccc(Oc3ccccc3)cc2)O1` (stereo not given), the Potency entry in assay [1], in assay [2], in assay [3] and in assay [4] was “inactive” each time.

With `Nc1nc(=S)c2[nH]cnc2[nH]1`, the Potency in assay [1] is 21.9 µM (active) and inactive. Also, the Potency entry in assay [2], in assay [3] and in assay [4] was “inactive” each time.

With `CN(C)Cc1cc(CN(C)C)c(O)c(CN(C)C)c1`, the Potency entry in assay [1], in assay [2], in assay [3] and in assay [4] was “inactive” throughout.

As for `C=C(C)C(=O)OCCC[Si](OC)(OC)OC`, the Potency entry in assay [1], in assay [2], in assay [3] and in assay [4] was “inactive” each time.

Consider `O=[N+]([O-])c1ccc(CCO)cc1`, for which the Potency entry in assay [1], in assay [2], in assay [3] and in assay [4] was “inactive” in each case.

For the compound `CCCCCCCC(=O)O`, the Potency entry in assay [1], in assay [2], in assay [3] and in assay [4] was “inactive” each time.

Turning to `CCCCCOC(C)=O`, in assay [1], the Potency was 32.1 µM (active) and inactive. The Potency result in assay [2], in assay [3] and in assay [4] was “inactive” each time.

As to `CCCOC(=O)C(C)O` (stereo not given), the Potency entry in assay [1], in assay [2], in assay [3] and in assay [4] was “inactive” in each case.

For `C[C@]12CCC(=O)C=C1[C@@H]1C[C@@H]1[C@H]1[C@@H]3[C@@H]4C[C@@H]4[C@@]4(CCC(=O)O4)[C@@]3(C)CC[C@@H]12`, the Potency result in assay [1], in assay [2], in assay [3] and in assay [4] was “inactive” throughout.

For `C=C(C)C(=O)OCCCCCCCCCCCCCCCCCC`, the activity, negative = inhibition in assay [1] was 0.231% [at 23.6 µM] (inactive). Also, the results for the activity change, negative = inhibition in assay [2], in assay [3] and in assay [4] were 0.946% [at 23.6 µM] (inactive), 2.72% [at 23.8 µM] (inactive) and 0.563% [at 23.6 µM] (inactive), respectively.

Turning to `CCOC(=O)COc1ccc(C)cc1`, the Potency entry in assay [1], in assay [2], in assay [3] and in assay [4] was “inactive” throughout.

For the compound `CCOCCOCC`, the Potency entry in assay [1], in assay [2], in assay [3] and in assay [4] was “inactive” in each case.

Consider `CC(C)(CO)COC(=O)C(C)(C)CO`, for which the Potency result in assay [1], in assay [2], in assay [3] and in assay [4] was “inactive” each time.

For `C[C@@H](O)[C@H]1C(=O)N2C(C(=O)O)=C(S[C@@H]3CN[C@H](C(=O)N(C)C)C3)[C@H](C)[C@H]12`, the Potency result in assay [1], in assay [2], in assay [3] and in assay [4] was “inactive” throughout.

On to `COc1ccc(NC(C)=O)cc1N`, for which the Potency result in assay [1], in assay [2], in assay [3] and in assay [4] was “inactive” each time.

Turning to `CCCCCC1C(=O)CCC1CC(=O)OC` (stereo not given), the Potency entry in assay [1], in assay [2], in assay [3] and in assay [4] was “inactive” in each case.

Consider `Cc1nc2ccccc2s1`, for which the Potency entry in assay [1], in assay [2], in assay [3] and in assay [4] was “inactive” in each case.

With `O=C1c2ccccc2C(=O)c2cc(S(=O)(=O)O)ccc21`, the Potency result in assay [1], in assay [2], in assay [3] and in assay [4] was “inactive” throughout.

Consider `O=C1Cc2cc(Cl)ccc2N1`, for which the Potency entry in assay [1], in assay [2], in assay [3] and in assay [4] was “inactive” each time.

For `Cc1nc2ccc(CN(C)c3ccc(C(=O)N[C@@H](CCC(=O)O)C(=O)O)s3)cc2c(=O)[nH]1`, the Potency result in assay [1], in assay [2], in assay [3] and in assay [4] was “inactive” each time.

Regarding `O=C(NCN1CCOCC1)c1cnccn1`, the Potency result in assay [1], in assay [2], in assay [3] and in assay [4] was “inactive” each time.

For `CCOC(=O)OCC`, the Potency result in assay [1], in assay [2], in assay [3] and in assay [4] was “inactive” each time.

In the case of `c1ccc(Cc2ccccc2)cc1`, the Potency entry in assay [1], in assay [2], in assay [3] and in assay [4] was “inactive” throughout.

Consider `C=C(C)C1CCC(C)CC1O` (stereo not given), for which the Potency result in assay [1], in assay [2], in assay [3] and in assay [4] was “inactive” each time.

For `Nc1ccc(C(=O)N2CC3CC(CN(Cc4ccccc4)C3)C2)cc1`, the Potency entry in assay [1], in assay [2], in assay [3] and in assay [4] was “inactive” each time.

Consider `O=c1[nH]c(=O)n([C@H]2C[C@H](O)[C@@H](CO)O2)cc1Br`, for which the Potency entry in assay [1], in assay [2], in assay [3] and in assay [4] was “inactive” in each case.

Turning to `COc1ccc2c(c1)c(CC(=O)O)c(C)n2C(=O)c1ccc(Cl)cc1`, the Potency entry in assay [1], in assay [2], in assay [3] and in assay [4] was “inactive” throughout.
